# Shown are actives, neighbours in structure and some others; about 2.6% of the full set was active somewhere.
# Cruzain inh Det – qHTS Assay for Promiscuous and Specific Inhibitors of Cruzain (with detergent) | Potency, µM, for the others: max response, negative = inhibition, most hits filed as inhibitors | purified cruzain, Z-FR-AMC fluorescence, 0.01% Triton | 200,000 compounds, 0.43% hits;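 note: plate controls were neutral wells for no effect and buffer without enzyme for full effect; nearly all actives have a fitted effect of over 40% in size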
# Target sequence (P25779 123-467 limits assumed): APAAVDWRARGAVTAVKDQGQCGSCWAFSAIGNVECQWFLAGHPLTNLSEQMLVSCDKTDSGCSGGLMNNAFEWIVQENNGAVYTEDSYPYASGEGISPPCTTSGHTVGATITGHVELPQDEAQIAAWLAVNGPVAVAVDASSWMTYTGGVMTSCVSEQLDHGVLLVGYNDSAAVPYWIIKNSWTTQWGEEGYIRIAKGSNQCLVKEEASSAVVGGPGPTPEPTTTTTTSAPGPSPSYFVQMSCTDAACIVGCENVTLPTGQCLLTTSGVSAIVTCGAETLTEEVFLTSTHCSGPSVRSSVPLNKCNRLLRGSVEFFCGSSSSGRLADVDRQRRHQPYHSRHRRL
#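 Compounds were screened in titration against cruzain (1.5 nM) with 0.01% Triton X-100 to counter colloidal aggregation. Activity was the AMC fluorescence increase over 60 s after adding 2 uM Z-FR-AMC at pH 5.5.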
# Cruzain inh noDet – qHTS Assay for Promiscuous and Specific Inhibitors of Cruzain (without detergent); Cruzipain (Trypanosoma cruzi), P25779; purified cruzain, Z-FR-AMC fluorescence, no detergent; Potency, µM, for inactives: max response, negative = inhibition, usual class: inhibitors; 200,000 compounds, 2.3% hits; AID 1476, 2009;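 note: plate controls were enzyme without inhibitor for no effect and buffer without enzyme for full effect; nearly all actives have a fitted effect of over 40% in size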
#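 Detergent-free condition (0.00005% Triton X-100) in acetate buffer pH 5.5 with DTT. 1.5 nM enzyme and compound were pre-mixed 15 min, then 2 uM Z-FR-AMC substrate added; reaction progress from fluorescence change between first and third reads (60 s).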
# Starred values were filed as active, the others as inactive; ? = inconclusive. Calls come from the whole dose curve; as a rule, active = well fitted curve in the direction sought with a large enough effect; inconclusive = small, poorly fitted or top-dose-only effect, or another doubt; inactive = no such curve, though single readings can be large; an effect the other way counts as inactive or inconclusive. Potency is the fitted concentration of half-maximal effect.
SMILES,Cruzain inh Det,Cruzain inh noDet
CCCCN(CC)C(=O)CCn1c(=O)c2cccn2c2cccnc21,-3%,-5%
COC(=O)N[C@H](c1ccccc1)[C@@]1(C)C[C@@H]1[C@@H](C)C(=O)Nc1ccc2ccccc2c1,-1%,-1%
Cc1ccc(Cl)cc1Nc1nc(-c2sc(NC(=O)c3ccccc3)nc2C)cs1,4%,6.3µM*
CCN(CC)CCn1c2ccc(F)cc2c2nc(C)sc21,0%,-7%
COc1cc2c(cc1OC)C(COc1cccc(C(F)(F)F)c1)N(C(=O)c1ccc(S(=O)(=O)N3CCCC3)cc1)CC2 (configuration not stated),0%,28%
O=C(Cc1ccccc1)NCC(=O)OCC(=O)c1cccc([N+](=O)[O-])c1,-27%,-22%
O=C(Nc1ncc(Cc2ccc(SC(F)F)cc2)s1)c1ccc(OC(F)F)cc1,-3%,20µM*
COc1ccc(Cn2c(CCC(=O)Nc3ccc(C)cc3C)nc3cccnc32)cc1,1%,19%
O=C1CC(=C2c3ccccc3-c3ccccc32)C(=O)N1CCCCN1CCN(c2ccccc2)CC1,-16%,16µM*
COc1ccc(CNC(=O)CN2C(=O)C3CCCN3c3ncc(Cl)cc32)cc1 (configuration not stated),-3%,-26%
COc1ccc(NC(=O)N2CC[C@@]3(CCCN(C(=O)c4csnn4)C3)C2)cc1,1%,5%
CCC(=O)N1c2ccc(S(=O)(=O)N3CCCCCC3)cc2CC1C (configuration not stated),-4%,-1%
COc1ccc(C2CC(c3ccc4ccccc4c3OC(C)=O)=NN2C(=O)/C=C/c2ccccc2)cc1 (configuration not stated),-1%,7.9µM*
Cc1ccc(S(=O)(=O)/C=C\C#N)cc1,0%,-3%
COc1ccc(C(=O)Nc2ccc3nc(SCC(=O)N4CCc5ccccc54)sc3c2)cc1,-1%,14%
Cc1ccc2nc(NC(=O)c3ccc(Cl)s3)sc2c1,1%,13µM*
Cc1ccc(NC(=O)c2ccc(OC(=O)c3ccco3)cc2)cc1,-2%,-11%
CCCOc1ccc(C(=O)NC(=S)Nc2nc3ccc(C)cc3s2)cc1,7%,25µM*
O=C(O)CCN1C(=O)C(=C2CCCCCC2)SC1=S,-1%,-2%
O=S(=O)(c1ccccc1)N1CCC2(CCCN(c3cccc(-c4ccccc4)c3)C2)CC1,0%,?
COc1cc(OC)cc(C(=O)NCCc2csc(-c3cccc(C)c3)n2)c1,-9%,6%
CCC(=O)Nc1ccc(NC(=O)CSc2nc3cc4c(cc3cc2C)CCC4)cc1,6%,25µM*
Cn1c(CS/C(N)=N/N=C/c2ccccc2)c(Br)c(=O)n1-c1ccccc1,?,32µM*
CCn1nc(-c2ccccc2)c(-c2ccccc2)c(C(=O)Nc2ccc(S(N)(=O)=O)cc2)c1=O,-2%,?
O=S(=O)(c1cccc2ccccc12)N1CCN(c2ccc(Cl)c(Cl)c2)CC1,-1%,20µM*
SMILES,Cruzain inh Det,Cruzain inh noDet
Nn1c(SCC(=O)NC2CCCCC2)nnc1-c1ccc(Cl)cc1,0%,-1%
CCCC(C)C(=O)Nc1nc(C)c(-c2csc(Nc3ccc(Cl)cc3)n2)s1 (configuration not stated),2%,10µM*
COc1ccc(/C=N/NC(=O)c2nn(-c3ccc(Cl)cc3)c(=O)c3c(N)scc23)cc1,-6%,13µM*
CCOC(=O)c1ccc(NC(=O)CCc2c(C)n(CC)c3cc(-c4ccccc4OC)nn3c2=O)cc1,1%,-12%
O=c1c2ccccc2nc2n1CCC2,?,13µM*
COCCn1c(SCc2nc3scc(-c4ccc(Cl)cc4)c3c(=O)[nH]2)nnc1-c1cccc(C)c1,-6%,25µM*
CCCCOc1ccc(S(=O)(=O)Nc2ccc(-c3ccc(N4CCCCCC4)nn3)cc2)cc1,-4%,-24%
CC(C(=O)N(C)C)N(C#N)c1nc(N(C)C)nc(N(C)C)n1 (configuration not stated),2%,-13%
COCCNC(=O)c1ccc2c(=O)n(CCc3ccccc3)c(SCC(=O)CC(=O)OC)nc2c1,-9%,?
COc1ccc2nc(N(Cc3cccnc3)C(=O)C3CCCCC3)sc2c1,-5%,16%
CC(=O)Nc1nc2ccccc2n1CCOc1ccccc1,0%,-7%
O=c1ccn(Cc2ccccc2)c(=O)n1Cc1ccccc1,-4%,3%
Cc1ccc(C(=O)Oc2coc(CSc3nnc(NC(=O)c4cccs4)s3)cc2=O)cc1,-1%,25µM*
Cc1ccn2c(Nc3ccccc3)c(-c3c[nH]c4ccccc34)nc2c1,-17%,13µM*
CCN(CC)CCSc1nnc2c3cc(F)ccc3n(C)c2n1,16µM*,13µM*
Cc1nn(-c2ccccc2)c(/N=C/c2ccc(O)cc2)c1-c1ccccc1,-7%,5%
Cc1ccc(CCNC(=O)CCCc2nnc3n(C)c(=O)c4sccc4n23)cc1,-1%,1%
O=C1C2C3c4ccccc4C(c4ccccc43)C2C(=O)N1c1nc(-c2ccccc2)cs1 (configuration not stated),-3%,?
CCC(=O)OCC(=O)[C@@]1(OC(=O)CC)[C@@H](C)C[C@@H]2[C@H]3CCC4=CC(=O)C=C[C@]4(C)[C@@]3(F)[C@@H](O)C[C@@]21C,1%,?
Cc1ccc(-c2cc(-c3ccccc3)c(C#N)c(SCC(O)CS(=O)(=O)Cc3ccccc3)n2)cc1 (configuration not stated),-3%,10µM*
CCCNC(=O)c1c(NC(=O)C2COc3ccccc3O2)sc2c1CCCC2 (configuration not stated),2%,20µM*
Cc1ccccc1OCCn1nc(C(=O)O)c2ccccc2c1=O,-5%,16%
Cc1ccc(NC(=O)c2ccc(OC(=O)c3cc4ccccc4o3)cc2)cc1,-2%,7.9µM*
CCCC(=O)NC(=S)Nc1ccccc1C(F)(F)F,-2%,12%
COc1ccc(-c2nc(CSCC(=O)NCc3ccccc3Cl)c(C)o2)cc1OC,-5%,1%
SMILES,Cruzain inh Det,Cruzain inh noDet
COc1ccc(NC(=O)CSc2nc(O)cc(=O)n2-c2ccccc2OC)cc1,?,16µM*
CCCC(C)C(=O)Nc1nc(C)c(-c2csc(Nc3ccccc3OC)n2)s1 (configuration not stated),5%,?
CCOC(=O)Cc1c(C)nc2c(-c3ccc(OC)c(OC)c3)c(C)nn2c1C,-2%,?
COC(=O)c1sc(NC(=O)C2c3ccccc3Oc3ccccc32)c(C(=O)OC)c1C,-3%,10µM*
Cc1no[n+]([O-])c1COc1ccc(/C=C(\C#N)C(N)=O)cc1,-6%,5%
O=C1CC(=C(c2ccccc2)c2ccccc2)C(=O)N1CCCN1CCN(c2cccc(Cl)c2)CC1,-1%,?
COc1ccccc1[C@@H]1C(c2ccccc2)=NN(c2ccccc2)[C@H]1C(=O)N1CCOC1=O,-5%,?
O=C(Nc1nc(-c2ccccc2)c(C(=O)c2ccccc2)s1)c1ccc(S(=O)(=O)N2CCCC2)cc1,-2%,25µM*
Cc1cc(C(=O)NC2=NCCS2)cs1,-2%,-4%
